# Data as given in ChEMBL document CHEMBL1157539, “Thousands of chemical starting points for antimalarial lead identification” (Nature, 2010).
# Experiments:
# Type in all cases: functional
# [1] = tested on: Plasmodium falciparum; assay: GSK_TCMDC: Inhibition of Plasmodium falciparum 3D7 in whole red blood cells, using parasite LDH activity as an index of growth. Test compounds present at 2uM
# [2] = tested on: Plasmodium falciparum; assay: GSK_TCMDC: Inhibition of Plasmodium falciparum Dd2 in whole red blood cells, using parasite LDH activity as an index of growth. Test compounds present at 2uM
# [3] = tested on: HepG2; assay: GSK_TCMDC: Percent inhibition of human HepG2 cell line. Test compounds present at 10uM.
SMILES,Inhibition [1] [%],Inhibition [2] [%],Inhibition [3] [%]
C/C(=C\C(=O)NC1CC1)c1ccccc1OCc1ccccc1,90,1,3
O=C(c1ccc(-c2ccc(-c3nc4cc(F)ccc4[nH]3)cc2)cc1)N1CCCCC1CN1CCC(O)C1 (stereo not given),90,100,24
CN(C)Cc1ccc(-c2ccc3c(Nc4ccc(Cl)cc4F)ccnc3c2)o1,100,99,13
CCN(CC)/C(=N\CCCCCC/N=C(\NC(=N)c1ccc(Cl)cc1)N(CC)CC)NC(=N)c1ccc(Cl)cc1,97,99,1
COc1cc2nc(N3CCC(CNC(=O)c4ccc(-c5cccc(C#N)c5)cc4)CC3)nc(N)c2cc1OC,100,100,18
COc1ccc2nccc([C@@H](O)CN3CCC(NC(=O)C(c4cc5ccccc5s4)N4CC(C)OC(C)C4)CC3)c2c1 (stereo not given in full),93,44,12
CN1CCN(c2ccnc3ccc(NC(=O)Cc4ccc5ccccc5c4)cc23)CC1,100,89,6
Cl.N=C(N)c1ccc(-c2cc3ccc(C(=N)N)cc3[nH]2)cc1,99,99,18
CCN(CC)CCN(Cc1ccc(-c2ccc(C(F)(F)F)cc2)cc1)C(=O)Cn1c(CCc2ccc(F)c(F)c2F)nc(=O)c2ccc(F)cc21.O=C(O)C(O)C(O)C(=O)O,98,46,19
Cc1ccc2nc(C)cc(N/N=C/c3ccc([N+](=O)[O-])o3)c2c1,100,99,15
O=C(Nc1ccc(OC2CCN(Cc3ccco3)CC2)c(Cl)c1)c1ccc2ncccc2c1.O=C(O)C(F)(F)F,97,40,0
COc1cccc(C(NC(=O)c2ccccc2)c2ccc3cccnc3c2O)c1 (stereo not given),89,41,52
O=C(Nc1ccc2c(c1)CCC2)c1cnc(N2CCN(c3ccncc3)CC2)c(Cl)c1.O=C(O)C(F)(F)F,100,48,33
Cn1nc(-c2cccc(CNC3CCc4ccccc43)c2)c2cnc(NC3CCCC3)nc21 (stereo not given),100,23,14
N#Cc1ccc(N/C(=N\c2cccc(Cl)c2Cl)NC2Cc3ccccc3C2)c(O)c1,94,77,15
CN(Cc1ccc(-c2ccc(C(F)(F)F)cc2)cc1)C(=O)Cn1c(CCc2cccc(F)c2F)nc(=O)c2ccc(N3CCN(CCN4CCCCC4)CC3)nc21.O=C(O)C(O)C(O)C(=O)O,100,100,100
COc1cccc(CNC(=O)c2cnc(N3CCN(c4ccncc4)CC3)c(Cl)c2)c1.O=C(O)C(F)(F)F,89,12,25
COc1cc2c(c(Cl)c1OC)CCN(C(=O)C(F)(F)F)CC2c1ccccc1 (stereo not given),100,100,7
Fc1ccc2[nH]c(-c3ccc(-c4ccc(CN5CCC(CCN6CCCCC6)CC5)cc4)cc3)nc2c1.O=C(O)C(F)(F)F,100,100,98
NC1CCCN(Cc2cccc(-c3ccc(-c4nc5cc(C(F)(F)F)ccc5[nH]4)cc3)c2)C1.O=C(O)C(F)(F)F (stereo not given),99,96,47

SMILES,Inhibition [1] [%],Inhibition [2] [%],Inhibition [3] [%]
CS(=O)(=O)O.Nc1nc(NCC2CCC(CNS(=O)(=O)c3cccc4ccccc34)CC2)nc2ccccc12 (stereo not given),97,42,9
CS(=O)(=O)c1ccc(-c2cnc(N)c(-c3ccc(O)cc3)c2)cc1,84,94,38
CC1CCCN1Cc1cccc(-c2ccc(C(=O)NCCOc3ccccc3)s2)c1.O=C(O)C(F)(F)F (stereo not given),83,0,26
CCN(CCCN1CCCCC1)c1cc(C)nc(Nc2ccc(Oc3ccccc3)cc2)n1.O=C(O)C(F)(F)F,100,99,50
CC(C)c1ccc(NS(=O)(=O)c2cccc(C(=O)NC3CCN(CC4CCCCC4)CC3)c2)cc1.O=C(O)C(F)(F)F,93,69,71
Fc1ccc2[nH]c(-c3ccc(-c4ccc(CN5CCN(c6ccncc6)CC5)cc4)cc3)nc2c1.O=C(O)C(F)(F)F,100,100,37
O=C(O)C(F)(F)F.c1ccc(CCNc2ccnc(Nc3ccc4[nH]nnc4c3)n2)cc1,100,95,33
Cc1cc(-c2nc3ccc(C(=O)NCc4ccccc4)cc3n2C2CCN(C(=O)c3ccc(-c4ccccc4)cc3)CC2)ccn1,95,97,36
CCN1CCN(c2cc(C)c3cc(NC(=O)c4cncc(Br)c4)ccc3n2)CC1,97,63,3
COc1ccc2ncc(C#N)c(CCN3CCC(NCc4ccc5c(c4)OCCO5)CC3)c2c1.Cl,96,31,12
Cc1c(Cl)cccc1N=C(S)NN=Cc1ccccn1,99,85,58
CCCCCCN1CCCN(Cc2ccc(C(=O)Nc3ccc(Cl)cc3)cc2)CC1.O=C(O)C(F)(F)F,89,54,50
O=C(Nc1cccc(CN2CCN(C(=O)c3cccc(F)c3)CC2)c1)c1cccs1.O=C(O)C(F)(F)F,95,95,17
O=C(Nc1ccc(-c2nc3ccccc3[nH]2)cc1)c1ccc([N+](=O)[O-])s1,100,77,83
CCCC(=O)Nc1ccc(Cl)c(NC(=O)COc2cc(C)ccc2C(C)C)c1,87,67,2
NC(=O)c1ccc(NCC(=O)Nc2cccc(-c3cccc(-c4nc5cc(C(F)(F)F)ccc5[nH]4)c3)c2)cc1,99,41,32
CC(=O)c1c(Nc2c(C)cc(C)cc2C)oc(C)cc1=O,95,83,7
COc1ccc2nccc(CCC3(O)CCC(NCc4cc5c(cc4F)SCC(=O)N5)CC3)c2c1 (stereo not given),87,48,9
NC(=O)COc1c(C2CCN(CCN3CCC(CNC(=O)c4ccc(-c5ccc(C(F)(F)F)cc5)cc4)CC3)CC2)ccc2c1CCCC2,87,68,32
Br.C[C@@H](COc1ccc(-c2ccccc2)cc1)CON1C(N)=NC(N)=NC1(C)C,96,96,62

SMILES,Inhibition [1] [%],Inhibition [2] [%],Inhibition [3] [%]
OC(CNc1ccnc(Nc2cccc(OCCCN3CCOCC3)c2)n1)c1ccccc1 (stereo not given),97,25,48
CC(C)(CNCc1cccc(Oc2ccccc2)c1)c1nc(-c2ccnc(N)n2)c(-c2ccc(Cl)c(O)c2)[nH]1.Cl,97,99,28
N#CCCN1CCN(Cc2ccc(-c3cccc(-c4nc5cc(F)ccc5[nH]4)c3)cc2)CC1.O=C(O)C(F)(F)F,91,17,16
O=C(O)C(F)(F)F.O=S(=O)(NCCN1CCCC1)c1ccc(-c2ccc(CN3Cc4ccccc4C3)cc2)s1,89,18,19
Cc1cc(C(F)(F)F)n2nc(C(=O)N(Cc3cncn3Cc3cccc(F)c3)CC3CC3)cc2n1,100,92,0
O=C(Nc1cccc(C(F)(F)F)c1)Nc1ccc2nonc2c1,98,76,0
COC(=O)c1cc(NC(=O)Nc2ccc(Cn3ncc(N4CCCNCC4)c(Cl)c3=O)cc2)cc(C(=O)OC)c1.O=C(O)C(F)(F)F,96,90,0
Br.CCCCCCCNCCNc1cc(C)nc2ccccc12,100,99,58
CCCCNCc1ccc(-c2nc(CN(CCCN3CCN(C)CC3)C(=O)Nc3cccc(Cl)c3)cs2)cc1.O=C(O)C(F)(F)F,99,73,35
Cc1cc(N[C@@H](Cc2ccccc2)C(=O)NCCOc2ccccc2)nc(NCc2ccccc2C)n1.O=C(O)C(F)(F)F,100,80,32
COc1cc(C(F)(F)F)c2cc(CNCCCNc3nc4ccccc4[nH]3)[nH]c2c1,100,0,60
COc1cc(C(C)C)ccc1N1CCN(CCCCNC(=O)c2ccc(NC(=O)c3ccc(Cl)cc3)cc2)CC1,98,81,25
CC(C)Oc1cc2c(cc1NS(=O)(=O)c1ccc(-c3cccs3)cc1)CCN(C)CC2.Cl,88,9,9
CN(C)Cc1ccc(O)c(-c2ccc(C(C)(C)C)cc2)n1.Cl,86,25,0
COc1ccc2c(NN=Cc3cccnc3)ccnc2c1,97,26,3
CC(C)c1ccc(NC(=O)c2ccc(NCCCN(C)Cc3ccccc3)c([N+](=O)[O-])c2)cc1,100,35,21
Cc1cccc2nc(-c3cccc(-c4ccc(NC(=O)C5CCN(C)CC5)cc4)c3)[nH]c12,100,100,16
COc1cc2nc(N3CCN(C(=O)c4cccc(I)c4)CC3)nc(N)c2cc1OC,88,26,11
CCc1c(C)c2ccc3c(c2oc1=O)CN(CCc1ccc(F)cc1)CO3,94,85,0
CC(=O)c1c[nH]c(C(=O)Nc2ccc(-c3cn4ccccc4n3)cc2)c1,98,95,20
